Inconclusive results are not listed. Activity calls are given as the source filed them. Rule for the calls: active = hit-call score of the fitted dose curve at least 0.9, where 1 is the maximum; inconclusive = response in the unintended direction; inactive = score below 0.9.

The nature of the assay: ATG_M_19_EcoTox2: Attagene TRANS-FACTORIAL EcoTox-2 HepG2 Assay for M19 Transcription Factor (Internal Marker). The protocol: ATG_EcoTox2 is a cell-based, multiplexed assay created by modifying the existing Attagene TRANS-FACTORIAL system to include a panel of nuclear receptors from some or all the following species: human (Homo sapiens), african clawed frog (Xenopus laevis), rainbow trout (Oncorhynchus mykiss), japanese medaka (Oryzias latipes), and zebrafish (Danio rerio). The ECOTOX2-FACTORIAL format uses HepG2, a human liver cell line, with measurements taken at 24 hours after chemical dosing in a 24-well plate. ATG_M_19_EcoTox2 is one of 29 assay components calculated in the ATG_EcoTox2 assay. It is designed to make measurements of mRNA induction, a form of inducible reporter, as detected with fluorescence intensity signals by Reverse transcription polymerase chain reaction (RT-PCR) and Capillary electrophoresis technology.The assay endpoint ATG_M_19_EcoTox2 was analyzed in the positive analysis fitting direction relative to DMSO as the negative control and baseline of activity. Using a type of inducible reporter, measures of mRNA for gain-of-signal activity can be used to understand the background control at the transcription factor-level as they relate to the gene. Furthermore, this assay endpoint can be referred to as a secondary readout, because this assay has produced multiple assay endpoints where this one serves a background control function. To generalize the intended target to other relatable targets, this assay endpoint is annotated to the background measurement intended target family, where the subfamily is internal marker.
Human liver HepG2 cells are transiently transfected with multiple reporter transcription units (MRTUs) in 6-well plates using FuGene 6 reagent (Roche; 3 ml FuGene/1 mg DNA). The MRTU constructs are regulated by a cis-regulating element (promoter). Each RTU expresses a GAL4-UAS that regulates the transcription of a nearby target reporter gene sequence. A major difference between the CIS and TRANS system is that in CIS activities of endogenous TFs are measured, whereas the TRANS assay evaluates changes in activities of exogenous, chimeric NR-Gal4 proteins. […] At the end of 24 hour incubation, total RNA was isolated using TriZol reagent (Invitrogen). The isolated RNA is then reverse-transcribed using oligo(dT) primer and Mo-MLV reverse transcriptase (Invitrogen) with DNAse I (Ambion) treatment for 30 min. The one-tenth of the produced cDNA was amplified by PCR using Taq DNA polymerase (Invitrogen) and two reporter sequence-specific primers. […] The fragments were purified using Qiaquick PCR columns (Qiagen), analyzed on an ABI 3130xL genetic analyzer (Applied Biosystems) with peak positions identified by using a set of X-rhodamine (ROX)-labeled MapMarker1000 molecular weight standards (BioVentures). […]
On to `Cc1ccc(C)c(OCCCC(C)(C)C(=O)O)c1`, for which the result was inactive.
Under `CC(C)(Oc1ccc(CCNC(=O)c2ccc(Cl)cc2)cc1)C(=O)O` stands “inactive”.
Under `CC(C)(Oc1ccc(Cl)cc1)C(=O)O` stands “inactive”; under `C[C@@H]1C[C@H]2[C@@H]3CCC4=CC(=O)C=C[C@]4(C)[C@@]3(F)[C@@H](O)C[C@]2(C)[C@@]1(O)C(=O)COP(=O)(O)O`, “inactive”.
